From article PMC4336329 (PLoS ONE, 2015)
Among all 310,000 compounds or so, about 14,000 (4.5%) showed an effect of 50% or more. Effects have a minus sign here. This is one part of a sample in which strong results are shown more often than they occur.

The compounds below were run against human ether-à-go-go-related gene (hERG) potassium channel (human, UniProt Q12809) (assay: primary screen, population patch clamp on CHO cells stably expressing hERG; higher = less effect of the substance).
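Note: peak tail current of the secondary pulse compared with the same well before compound.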

Chain of human ether-à-go-go-related gene (hERG) potassium channel (Q12809 whole entry, looked up): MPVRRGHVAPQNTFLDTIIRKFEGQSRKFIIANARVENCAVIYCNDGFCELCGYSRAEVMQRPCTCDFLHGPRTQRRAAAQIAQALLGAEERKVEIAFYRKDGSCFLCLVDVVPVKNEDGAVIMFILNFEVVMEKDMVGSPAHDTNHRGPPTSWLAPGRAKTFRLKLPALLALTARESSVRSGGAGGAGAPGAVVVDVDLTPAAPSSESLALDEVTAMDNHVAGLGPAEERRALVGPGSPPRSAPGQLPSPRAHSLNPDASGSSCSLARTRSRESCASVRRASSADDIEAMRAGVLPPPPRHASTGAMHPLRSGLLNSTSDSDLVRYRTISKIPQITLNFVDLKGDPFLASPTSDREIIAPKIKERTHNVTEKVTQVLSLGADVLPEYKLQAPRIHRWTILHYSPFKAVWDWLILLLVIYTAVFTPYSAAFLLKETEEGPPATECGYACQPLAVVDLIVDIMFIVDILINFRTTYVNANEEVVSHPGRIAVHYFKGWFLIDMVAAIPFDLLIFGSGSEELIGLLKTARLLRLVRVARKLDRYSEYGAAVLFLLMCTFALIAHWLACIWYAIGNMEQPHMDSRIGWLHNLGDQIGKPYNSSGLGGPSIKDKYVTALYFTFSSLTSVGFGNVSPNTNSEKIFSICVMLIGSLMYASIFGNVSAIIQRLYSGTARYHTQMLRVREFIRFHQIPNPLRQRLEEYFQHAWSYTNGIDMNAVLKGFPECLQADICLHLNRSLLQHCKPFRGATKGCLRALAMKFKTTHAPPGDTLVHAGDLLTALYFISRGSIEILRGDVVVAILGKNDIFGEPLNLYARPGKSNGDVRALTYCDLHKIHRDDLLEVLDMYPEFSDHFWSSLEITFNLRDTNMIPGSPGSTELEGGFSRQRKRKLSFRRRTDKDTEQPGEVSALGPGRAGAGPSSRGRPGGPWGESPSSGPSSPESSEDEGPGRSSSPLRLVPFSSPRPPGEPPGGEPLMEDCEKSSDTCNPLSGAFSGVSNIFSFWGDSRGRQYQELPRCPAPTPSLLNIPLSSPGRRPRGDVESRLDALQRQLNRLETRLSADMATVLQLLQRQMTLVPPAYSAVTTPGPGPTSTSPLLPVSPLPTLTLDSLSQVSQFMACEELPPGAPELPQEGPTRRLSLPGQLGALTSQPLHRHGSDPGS

Going from `Cc1ccc(/C=C/C(=O)NCc2ccccn2)o1` to `Cc1ccc(C(C(=O)NC(C)(C)C)N(C(=O)c2csnn2)c2ccccc2F)o1` (centres unmarked), the “hERG current change (%, negative = inhibition) at 10uM” value rises from -26.4% to -9.84%.

Compared with `COc1ccc([C@@H]2[C@@H]3C(=O)N(C(C)(C)C)C(=O)[C@@H]3[C@]3(Cc4ccc(Cl)cc4)C(=O)N(c4ccc(Br)cc4)C(=O)N23)cc1`, `COc1ccc(CC2(CO)CCN(C(C)Cc3ccc(Cl)cc3)CC2)cc1` (centres unmarked) is lower in “hERG current change (%, negative = inhibition) at 10uM” value: 2.7% for the first, -80.4% for the second.

Going from `COc1ccc(CCC(C)N2CCc3ccccc3C2)cc1` (centres unmarked) to `COc1ccc(CC(=O)N2CCc3ccccc3C2)cc1`, the “hERG current change (%, negative = inhibition) at 10uM” value rises from -61.7% to 3.67%.

First: CC(COc1ccccc1)N1CCC(CO)(Cc2ccccc2)CC1 (centres unmarked)
Second: CN1CCC(CO)(Cc2ccccc2)CC1
The “hERG current change (%, negative = inhibition) at 10uM” value of the first is lower: -50.6% for the first, 16.2% for the second.

First: COc1ccc(CC2(CO)CCN(S(=O)(=O)N(C)C)CC2)cc1
Second: COc1ccc(CC2(CO)CCN(S(=O)(=O)c3c(C)nn(C)c3Cl)CC2)cc1
The “hERG current change (%, negative = inhibition) at 10uM” value of the first is lower: 9.82% for the first, 14.7% for the second.

Going from `COc1ccc(CCC(C)N2CCOCC2)cc1` (centres unmarked) to `COC(=O)c1ccc(/C=C/c2c(-c3ccc(OC)cc3)oc3ccc(N4CCOCC4)cc23)cc1`, the “hERG current change (%, negative = inhibition) at 10uM” value rises from 2.71% to 25.7%.

First: Cc1ccsc1C(=O)N1CCC(CO)(Cc2ccccc2)CC1
Second: CC1=C(C(=O)OCc2ccccc2)C(c2ccsc2)NC(=O)N1C (centres unmarked)
The “hERG current change (%, negative = inhibition) at 10uM” value of the first is higher: 17.6% for the first, -37.7% for the second.

Compared with `COc1ccc(N2CCN(C(=O)Cn3ncc4c([nH]c5ccccc54)c3=O)CC2)cc1`, `COc1ccc(NC(=O)CN(C)C(=O)Cc2c(C)nc3ccccc3c2C)cc1` is lower in “hERG current change (%, negative = inhibition) at 10uM” value: 9.02% for the first, -46.1% for the second.

Going from `CCOC(=O)Cc1csc(NC(=O)c2ccc(S(=O)(=O)N3CCCCC3)cc2)n1` to `CCOC(=O)N1CCC(NC(=O)c2ccc(Cl)cc2)CC1`, the “hERG current change (%, negative = inhibition) at 10uM” value rises from -42.2% to -14.5%.

Going from `O=[N+]([O-])c1cccn2cc(-c3ccc(Br)cc3)nc12` to `Cc1cc(NC(=O)c2cnn3c(C(F)(F)F)cc(-c4ccc(Br)cc4)nc23)no1`, the “hERG current change (%, negative = inhibition) at 10uM” value rises from -2.94% to 24.4%.

First: NS(=O)(=O)c1ccc(CCNC(=O)CCCCCNc2nc(=S)[nH]c3ccccc23)cc1
Second: CN(CC(=O)Nc1cccc(F)c1)C(=O)CCc1nc2ccccc2c(=O)[nH]1
The “hERG current change (%, negative = inhibition) at 10uM” value of the first is higher: 24.4% for the first, 2.42% for the second.

First: Cc1ccc(-n2c(=O)cc(NCc3cccnc3)[nH]c2=O)cc1
Second: CC(=NCc1cccnc1)c1c(O)n(-c2ccc(C)cc2)c(=O)[nH]c1=O
The “hERG current change (%, negative = inhibition) at 10uM” value of the first is lower: -65.5% for the first, -8.92% for the second.

Going from `Cc1ccc(NCc2cccnc2)cc1` to `COC(=O)c1cccc(NCN2C(=O)c3ccccc3C2=O)c1`, the “hERG current change (%, negative = inhibition) at 10uM” value falls from 2.82% to 1.11%.

First: COc1ccc(-c2cc(C(=O)N3CCCCCC3)no2)cc1OC
Second: CCN(CC)CCN(C(=O)Cn1nnc(-c2ccc(OC)c(OC)c2)n1)C(C(=O)NC1CCCC1)c1ccc(F)cc1 (centres unmarked)
The “hERG current change (%, negative = inhibition) at 10uM” value of the first is higher: 7.06% for the first, -35.1% for the second.

First: Cn1c(=O)c2c(nc(-n3ccnc3)n2Cc2ccc([N+](=O)[O-])cc2)n(C)c1=O
Second: CCOC(=O)N1CCN(c2c(NCc3ccc(Cl)cc3)c(=O)c2=O)CC1
The “hERG current change (%, negative = inhibition) at 10uM” value of the first is lower: -43.7% for the first, -17% for the second.

Compared with `Cc1cccc(C)c1NC(=O)CN1CCN(CC(=O)c2cc(C)n(C3CC3)c2C)CC1`, `Cc1cc(C(=O)CN2CCN(CC(=O)Nc3cccc(F)c3)CC2)c(C)n1C1CC1` is lower in “hERG current change (%, negative = inhibition) at 10uM” value: -12.4% for the first, -56.2% for the second.

Going from `Cc1cc(C(=O)CN2CCN(CC(=O)Nc3ccc(F)cc3)CC2)c(C)n1C1CC1` to `Cc1cc(C(=O)OCC(=O)Nc2ccc(F)cc2)c(C)n1C1CC1`, the “hERG current change (%, negative = inhibition) at 10uM” value rises from -74.5% to 5.51%.

Compared with `Cc1cc(C(=O)CN2C(=O)c3ccccc3C2=O)c(C)n1C1CC1`, `Cc1cc(C(=O)OCC(=O)Nc2cccc(F)c2)c(C)n1C1CC1` is lower in “hERG current change (%, negative = inhibition) at 10uM” value: -1.31% for the first, -2.59% for the second.

First: CCOC(=O)C(Cc1ccc(OC)c([N+](=O)[O-])c1)NC(=O)CCC(=O)Nc1ccc(C)cc1 (centres unmarked)
Second: CCOc1ccc(NC(=O)CN(C)C(=O)Cc2c(C)nc3ccccc3c2C)cc1OCC
The “hERG current change (%, negative = inhibition) at 10uM” value of the first is higher: -26.2% for the first, -47% for the second.

First: C[C@]12CC[C@@H]3c4ccc(O)cc4[C@@H](O)C[C@H]3[C@@H]1CC[C@@H]2O
Second: C[C@]12CC[C@@H]3c4ccc(O)cc4C(=O)C[C@H]3[C@@H]1CC[C@@H]2O
The “hERG current change (%, negative = inhibition) at 10uM” value of the first is higher: 10.4% for the first, -52.7% for the second.

Compared with `C[C@]12CC[C@@H]3c4ccc(O)c(O)c4CC[C@H]3[C@@H]1CC[C@@H]2O`, `CCOC(=O)N1CCC(Nc2c(NCCN3CCN(c4cccc(Cl)c4)CC3)c(=O)c2=O)CC1` is lower in “hERG current change (%, negative = inhibition) at 10uM” value: 15.4% for the first, -0.879% for the second.

First: CCN(CC)S(=O)(=O)c1ccc(/C=C/C(=O)OCC#N)cc1
Second: CC(C)CC(=O)NS(=O)(=O)c1ccc(NS(C)(=O)=O)cc1
The “hERG current change (%, negative = inhibition) at 10uM” value of the first is lower: -12.4% for the first, 11.7% for the second.

First: Cc1nc2ccccc2c(C)c1CC(=O)N(C)CC(=O)Nc1cccc(F)c1
Second: COc1cccc(NC(=O)CN(C)C(=O)Cc2c(C)nc3ccccc3c2C)c1
The “hERG current change (%, negative = inhibition) at 10uM” value of the first is higher: -55.9% for the first, -62.8% for the second.

Compared with `CN(CC(=O)Nc1cccc(F)c1)C(=O)Cc1n[nH]c(=O)c2ccccc12`, `CCCc1nc(Nc2nc3ccccc3o2)nc(C)c1C(=O)OCC` is lower in “hERG current change (%, negative = inhibition) at 10uM” value: 5.31% for the first, -18.3% for the second.

First: CCOCCCN(C(=O)Cn1nnc(-c2ccc(OC)c(OC)c2)n1)C(C(=O)NCC1CCCO1)c1ccc(F)cc1 (centres unmarked)
Second: CCN(CC)CCCN(C(=O)Cn1nnc(-c2ccc(OC)c(OC)c2)n1)C(C(=O)NC(C)(C)C)c1ccc(F)cc1 (centres unmarked)
The “hERG current change (%, negative = inhibition) at 10uM” value of the first is higher: -12.8% for the first, -74.5% for the second.

Going from `CCOC(=O)N1CCC(N2CCN(c3cc(C)ccc3C)CC2)CC1` to `CCOC(=O)N1CCC(N2CCN(c3ccccc3)CC2)CC1.Cl`, the “hERG current change (%, negative = inhibition) at 10uM” value rises from -51.2% to -21.4%.

Compared with `CCOC(=O)N1CCC(Nc2c(N3CCN(c4cccc(C(F)(F)F)c4)CC3)c(=O)c2=O)CC1`, `CCOC(=O)N1CCN(c2c(N3CCN(c4cccc(C(F)(F)F)c4)CC3)c(=O)c2=O)CC1` is higher in “hERG current change (%, negative = inhibition) at 10uM” value: -76.8% for the first, -46.4% for the second.

Compared with `CCOC(=O)N1CCN(c2c(NC3CCN(Cc4ccccc4)CC3)c(=O)c2=O)CC1`, `CCOC(=O)N1CCC(Nc2c(N3CCN(c4cc(Cl)ccc4C)CC3)c(=O)c2=O)CC1` is lower in “hERG current change (%, negative = inhibition) at 10uM” value: 7.18% for the first, -80.4% for the second.

Going from `CCOC(=O)N1CCC(NCCNC(=O)c2ccc(F)cc2)CC1.Cl` to `CCOC(=O)N1CCC(NCCNC(=O)c2ccc(Cl)cc2)CC1`, the “hERG current change (%, negative = inhibition) at 10uM” value falls from -25.2% to -57.8%.

`CCOC(=O)N1CCN(c2c(N3CCN(c4cc(C)ccc4C)CC3)c(=O)c2=O)CC1` was tested, and the “hERG current change (%, negative = inhibition) at 10uM” value was -15.1%.
